Out of some 290,000 compounds screened, about 3,000 (1%) were called active. Rule as the data show it: active = inhibition mostly above about 36% (no sharp cut-off); inactive = mostly below about 34%. The entries come from a sample that favours actives as a whole.

In this test the target is T1, Nucleotide-binding oligomerization domain-containing protein 1, Homo sapiens (UniProt Q9Y239).
T1 sequence (whole entry): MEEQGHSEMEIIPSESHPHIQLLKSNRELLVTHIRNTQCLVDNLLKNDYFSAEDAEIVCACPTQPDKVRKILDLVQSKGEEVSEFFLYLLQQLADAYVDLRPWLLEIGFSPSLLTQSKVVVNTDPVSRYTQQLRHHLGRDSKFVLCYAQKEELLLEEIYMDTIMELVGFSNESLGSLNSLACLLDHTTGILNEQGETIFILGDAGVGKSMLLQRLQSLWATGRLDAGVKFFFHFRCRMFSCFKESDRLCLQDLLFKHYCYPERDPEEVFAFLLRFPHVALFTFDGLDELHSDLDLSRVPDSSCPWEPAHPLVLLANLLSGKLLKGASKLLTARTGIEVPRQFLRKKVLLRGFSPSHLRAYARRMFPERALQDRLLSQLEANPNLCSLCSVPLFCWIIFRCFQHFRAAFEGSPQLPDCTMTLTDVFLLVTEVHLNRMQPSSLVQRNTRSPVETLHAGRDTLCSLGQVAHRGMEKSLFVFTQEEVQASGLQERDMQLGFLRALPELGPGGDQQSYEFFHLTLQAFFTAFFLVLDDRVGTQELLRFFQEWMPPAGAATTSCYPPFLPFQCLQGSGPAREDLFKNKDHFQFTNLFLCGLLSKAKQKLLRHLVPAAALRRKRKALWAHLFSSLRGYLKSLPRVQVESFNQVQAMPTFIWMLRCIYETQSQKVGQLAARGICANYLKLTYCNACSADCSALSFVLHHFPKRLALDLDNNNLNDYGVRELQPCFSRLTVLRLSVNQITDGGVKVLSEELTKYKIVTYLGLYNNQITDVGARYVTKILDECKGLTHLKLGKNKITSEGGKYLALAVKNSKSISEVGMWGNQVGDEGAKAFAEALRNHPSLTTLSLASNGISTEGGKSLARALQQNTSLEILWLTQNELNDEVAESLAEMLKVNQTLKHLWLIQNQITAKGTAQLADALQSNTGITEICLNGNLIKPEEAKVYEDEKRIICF
As to the kind of experiment: NOD1 signaling inhibitors, primary screen, cell-based, luminescence, uHTS (AID 1578).
As for `CSc1nnc(NC(=O)c2nc(S(=O)(=O)Cc3ccc(C)cc3)ncc2Cl)s1`, the compound was called active.

In the case of `Cc1ccc(NC(=O)c2ccccc2NS(=O)(=O)c2ccc(F)cc2)cc1S(=O)(=O)N1CCCCC1`, the compound was classed as active. As for `C/C(=N\NC(=O)c1cccc(Br)c1)c1ccccn1`, the entry is “active”. Under `CC(C)(C)OC(=O)NCCc1nnc(S(=O)(=O)Cc2ccc(Cl)cc2Cl)o1` stands “active”. Under `Cc1ccc(S(=O)(=O)c2cc3cc(Br)ccc3oc2=O)cc1` stands “active”; under `CC(=O)n1c(Cl)c(NC(=O)CCl)c2ccccc21`, “active”; under `C/C(=N\Nc1ncnc2sc(C)c(C)c12)c1ccccn1`, “active”.

With `COC(CN(C(=O)CCl)C(C(=O)NC1CCCCC1)c1ccccc1C)OC` (centres undefined), the outcome was active.

For `CCOc1ccc2c(c1)C(=NNC(=O)c1ccncc1)c1cc(OCC)ccc1-2`, the result was active.

As to `O=[N+]([O-])c1ccc(NC(=S)NCCc2ccc(Cl)cc2)cc1`, the compound was called active. As to `COc1ccc(-c2cc(C)no2)cc1S(=O)(=O)N1CCN(c2ccccc2F)CC1`, the compound was classed as active. `O=C(Oc1c(-c2ccccc2)c(=O)n2c3c(cccc13)CC2)c1ccccc1`: the compound was classed as active. As for `CCCCOC(=O)c1[nH]c2c(c1C)C(=O)CC(c1cc(OC)c(OC)c(OC)c1)C2` (centres undefined), the compound was classed as active.

For `Clc1ccc(-c2csc3ncnc(NCCN4CCOCC4)c23)cc1`, the call was active. `Cc1ccc(C(=O)N/N=C/c2ccc([N+](=O)[O-])s2)cc1`: the compound was classed as active. Regarding `COc1cccc(C(=O)c2sc(NC(C)C)nc2N)c1`, the result was active. As for `Cc1nnc(N2CCCC(C(=O)Nc3cc(F)ccc3F)C2)c2nn(-c3ccccc3)c(C)c12` (centres undefined), the entry is “active”.

As to `Cc1onc(-c2c(F)cccc2Cl)c1C(=O)Nc1nnc(C(F)(F)F)s1`, the call was active. Under `Cc1ccc(N(C(=O)CCl)C(C(=O)NC2CCCCC2)c2cccnc2)cc1C` (centres undefined) stands “active”.

`COc1ccc2sc3c(=O)[nH]c4ccccc4c3c2c1`: the compound was called active. With `CN(C)c1ccc(C(=O)Nc2nnc(-c3ccc(Cl)cc3)o2)cc1`, the call was active. Under `Cc1c(CCC(=O)O)c(=O)oc2cc3oc4c(c3cc12)CCCC4` stands “active”; under `CN(c1ccccc1)S(=O)(=O)c1ccc(NC(=O)c2nc(S(C)(=O)=O)ncc2Cl)cc1`, “active”; under `CN(Cc1nccs1)C(=O)c1cc(COc2cccc3cnccc23)on1`, “active”. Under `O=C(Nc1nnc(-c2ccc3c(c2)OCCO3)o1)c1ccc(Cc2ccccc2)cc1` stands “active”. As for `CCCCN(CC)S(=O)(=O)c1ccc(C(=O)Nc2nnc(-c3ccccc3Cl)o2)cc1`, the entry is “active”; as for `COc1cccc(C(=O)Nc2ccc3nc(N4CCN(c5ncccn5)CC4)cc(C)c3c2)c1OC`, “active”; as for `Cc1csc2ncnc(N3CCN(C(=S)Nc4ccc(F)cc4F)CC3)c12`, “active”.

In the case of `CN(C)S(=O)(=O)N1CCC(Oc2cccc(C(=O)NC3CCCCCC3)c2)CC1`, the compound was called active. For the compound `CCCCCCc1cc2cc(S(=O)(=O)c3ccc(F)c(Cl)c3)c(=O)oc2cc1O`, the compound was called active. As for `Cn1c(-c2ccccc2)c(C(=O)CCl)c2ccccc21`, the entry is “active”; as for `O=C(NC1CCCCC1)C(c1cccnc1)N(C(=O)CCl)c1ccc(F)cc1` (centres undefined), “active”; as for `O=C(/C(=C/c1ccc(Cl)cc1)c1nc2ccccc2[nH]1)c1ccccc1`, “active”.

`O=C(CN1C(=O)c2ccccc2S1(=O)=O)c1ccc2c(c1)OCCO2`: the compound was called active.

On to `O=c1oc2ccc(Br)cc2cc1S(=O)(=O)c1ccc(F)cc1`, for which the result was active. Consider `Fc1ccccc1/C=N/Nc1nc(-c2ccccn2)nc2ccccc12`, for which the compound was called active. Under `S=c1[nH]nc(-c2cc(-c3ccccc3)n[nH]2)n1/N=C/C(Br)=C/c1ccccc1` stands “active”. Under `Cc1nc2ccc(NS(=O)(=O)c3ccc(F)c(C)c3)cc2[nH]1` stands “active”; under `Cc1ccc(C(=O)Nc2ccccc2-c2ccccc2)cc1[N+](=O)[O-]`, “active”; under `Oc1c(Cl)cc(Cl)c2cccnc12`, “active”. Regarding `CCC(=O)Nc1ccc(C(=O)Cn2ncc(Cl)c(Cl)c2=O)cc1`, the compound was called active.

As to `Cc1ccc(NC(=O)c2ccccc2NS(=O)(=O)c2ccc(Cl)s2)cc1`, the outcome was active. Under `COc1ccc(C(=O)N/N=C(\C)c2ccccn2)cc1OC` stands “active”; under `CC1(C)N=C(N)N=C(N)N1c1ccc(OCCCOc2ccccc2)c(Cl)c1.CCS(=O)(=O)O`, “active”. As for `O=c1cc(C(F)(F)F)[nH]c2ccc(C(F)(F)F)cc12`, the entry is “active”; as for `Cc1ccc(C(=O)OCn2ncc(Cl)c(Cl)c2=O)cc1`, “active”. As for `COc1ccc(C(=O)/C=C/C(=O)N(CC(=O)NC2CCCCC2)Cc2ccccc2OC)c(O)c1`, the entry is “active”; as for `Cc1nn(Cc2ccc(Cl)cc2)c(C)c1NC(=O)c1noc2c1CCc1ccccc1-2`, “active”.

In the case of `O=C(NNC(=O)c1ccccc1OCc1ccccc1)c1ccccc1O`, the call was active.

As to `Br.CCCCCCCCCn1ccc(=N)cc1`, the call was active. Under `N=C1SCC(=O)N1c1ncc(Cc2ccccc2Cl)s1` stands “active”; under `Cc1ccc(Cl)cc1N1CCN(C(=O)c2cc3c(=O)[nH]c4ccccc4c3n2C)CC1`, “active”. Under `COc1cccc(C(=O)/C=C/Nc2ccc(S(=O)(=O)Nc3cccc(C(C)=O)c3)cc2)c1` stands “active”. As for `Cc1ccc(C(=O)NC(=S)N(C)C2CCCCC2)cc1Br`, the entry is “active”; as for `Cc1cc(C(=O)CSc2nc3ccccc3c(=O)n2C)c(C)n1CC1CCCO1` (centres undefined), “active”. With `COc1ccc2cc3c(N)nn(C(=O)c4ccc(F)cc4)c3nc2c1`, the compound was classed as active.

As for `Cc1cc(C)cc(OCC(=O)OC/C(O)=C(\C#N)c2nc3ccccc3[nH]2)c1`, the compound was classed as active. Consider `COc1ccc(-n2c(C)c(C(C)=O)c3cc(OC(C)=O)ccc32)cc1`, for which the call was active. As for `O=C(NCc1cccnc1)/C(=C\c1ccc(-c2cccc(Cl)c2)o1)S(=O)(=O)c1ccccc1`, the entry is “active”. As for `Cc1ccc(NC(=O)c2ccccc2NS(=O)(=O)c2ccc(Cl)s2)cc1S(=O)(=O)N1CCOCC1`, the entry is “active”. As for `COc1ccccc1-c1nnc(Nc2nc3c(OC)cccc3s2)o1`, the entry is “active”.

As for `O=C(Nc1cc(S(=O)(=O)Nc2ccccc2Cl)ccc1O)c1cc2c(s1)CCCC2`, the compound was called active. As for `O=C(/C(=C/c1ccc(Cl)cc1)c1nc2ccccc2[nH]1)c1cccs1`, the entry is “active”; as for `Cc1[nH]n(-c2ccccc2)c(=O)c1/C=N/NC(=O)c1cccc([N+](=O)[O-])c1`, “active”; as for `COCCn1c(C)cc(C(=O)COC(=O)c2cccc(O)c2)c1C`, “active”. Consider `COc1ccc(C(=O)Nc2nc3ccccc3s2)c(OC)c1`, for which the result was active. As for `O=C(CCCc1nc(-c2ccc(Cl)cc2)no1)NC1CCCC1`, the entry is “active”; as for `Cc1csc2ncnc(N3CCN(C(=O)Nc4ccc(OC(F)(F)F)cc4)CC3)c12`, “active”. With `NC(=O)c1cc2ccncc2c2ccccc12`, the outcome was active. As for `CCCCCn1c(SCCc2ccccc2)nc2c1c(=O)[nH]c(=O)n2C`, the entry is “active”; as for `Cc1ccc(OCC(=O)c2cc(C)n(Cc3cccs3)c2C)c([N+](=O)[O-])n1`, “active”; as for `C#Cc1ccc([C@@H]2C=C(C(=O)N3CCN(Cc4ccccc4)CC3)O[C@H](OCCCCO)C2)cc1`, “active”. For `COC(=O)CCn1nnc(-c2ccc(C(C)C)cc2)n1`, the compound was classed as active. Take `CC(C)c1ccc(-c2nnn(CCC(=O)O)n2)cc1`: the compound was called active. Under `Cc1ccc(-n2c(-c3ccc(Br)cc3)c[n+]3c2CCc2ccc4cccnc4c2-3)cc1.[Br-]` stands “active”. Under `Cc1ccc(S(=O)(=O)CC#CCOC(=O)c2ccc([N+](=O)[O-])cc2)cc1` stands “active”; under `Cc1ccc(S(=O)(=O)Nc2ccccc2C(=O)Nc2nc(-c3ccc(F)cc3)cs2)cc1`, “active”; under `CCOC(=O)/C=C/S(=O)(=O)c1ccc(NC(C)=O)cc1`, “active”.

In the case of `Cc1ccc(OCCN2CCN(c3ncnc4sc(C)c(C)c34)CC2)cc1`, the call was active. On to `COc1ccccc1C(=O)Nc1nc2ccccc2s1`, for which the compound was classed as active. As for `CCOc1cccc(-c2c(C(=O)N/N=C(\C)c3ccccn3)nnn2-c2nonc2N)c1`, the entry is “active”; as for `Cc1ccc(S(=O)(=O)Nc2cccc3cccnc23)cc1`, “active”; as for `NC(=O)c1sc2nc3c(c(-c4ccco4)c2c1N)CCCC3`, “active”. As for `N#Cc1c(NC(=O)CSc2ncn[nH]2)sc2c1CCCC2`, the entry is “active”. As for `O=C(Cc1ccc(Cl)cc1)c1c[nH]c(C(=O)NCc2cccnc2)c1`, the entry is “active”; as for `Oc1c(Cl)cc(Cl)cc1/C=C/c1ccc2cccc(O)c2n1`, “active”. For the compound `COc1ccc(C(=O)N/N=C(\c2ccccc2)c2ccccn2)cc1`, the compound was called active.

Turning to `CCn1nc(C)c(NC(=O)/C=C/c2ccc(OC)c(COc3ccc(Br)cc3)c2)c1C`, the outcome was active. As for `O=C(N/N=C/c1ccccn1)c1ccc(Cl)c(Cl)c1`, the entry is “active”; as for `O=C(NCc1ccco1)c1sc(=S)n2c1[nH]c(=O)c1ccccc12`, “active”; as for `CCOc1ccc(-n2c(C)c(C(C)=O)c3cc(OC(C)=O)ccc32)cc1`, “active”. As for `Oc1ccc(CCNc2ncnc3ccc(Cl)cc23)cc1`, the entry is “active”.

Regarding `O=C(Sc1cccc2cccnc12)c1ccc(F)cc1`, the compound was called active. Under `COc1ccc2cc3c(N)nn(C(=O)c4ccccc4Cl)c3nc2c1` stands “active”.

Turning to `C=C1C(=O)[C@@]23[C@H](O)C[C@@H]4C(C)(C)CC[C@H](O)[C@@]4(C)[C@@H]2CC[C@@H]1[C@H]3O`, the compound was called active. Under `Cc1ccccc1N(Cc1cc(=O)[nH]c2ccccc12)C(=O)CCl` stands “active”. `Cc1ccc(CSC(Nc2ccc(F)cc2)=C(C#N)C#N)cc1`: the result was active. Under `O=C(Nc1nnc(-c2ccccc2)o1)c1ccc(Cl)cc1` stands “active”; under `O=C(Nc1nnc(-c2ccc3c(c2)CCCC3)o1)c1ccccc1`, “active”. Take `O=c1c(Cl)c(Cl)cnn1Cc1nnc(-c2ccccc2Br)o1`: the call was active.

Take `Cc1ncoc1C(=O)NC1CCCc2c1cnn2-c1ccc(C(C)(C)C)cc1` (centres undefined): the compound was called active.

Regarding `Cl.c1ccc(CNc2ncnc3ccccc23)cc1`, the result was active. As to `COc1ccc2[nH]cc(C(=O)CCl)c2c1`, the compound was called active. As for `Cc1cc(C(=O)CCl)c(C)n1CCc1ccc(F)cc1`, the entry is “active”.

Consider `O=C(Nc1ccccc1C(=O)Nc1nnc(C(F)(F)F)s1)c1ccccc1Cl`, for which the compound was called active. Consider `COc1ccc(S(=O)(=O)Nc2ccccc2C(=O)Nc2nc(-c3ccc(F)cc3)cs2)cc1OC`, for which the outcome was active. Under `O=C(Nc1ccccc1Cl)/C(Cl)=C(\Cl)S(=O)c1ccccc1` (centres undefined) stands “active”; under `COc1ccc(-c2csc(NC(=O)c3ccccc3NS(=O)(=O)c3ccc(F)c(F)c3)n2)cc1`, “active”; under `Cc1ccc(NC(=O)c2cnc(N3CCN(c4ccccn4)CC3)c3ccccc23)c(Br)c1`, “active”.

Values taken from the GenesisPotency data set.
